Calls of active or inactive are those of the source.
Assays:
[1] = optical density shifts of acrAB sulA E. coli – strain DRC41, OD650, 48 h, E. coli filamentation inducer project, primary screen (AID 1152); conditions: higher = more signal, called active from +8 up or from −8 down;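 further: E. coli MC1000 strain DRC41 lacking acrAB efflux pump and sulA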
[2] = probe aLefty1 binding on compound microarray – biochemical, small-molecule microarray, 635/667 nm fluorescence, primary screen (AID 1153); conditions: higher = more signal;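 further: score merges spot fluorescence with signal-to-noise ratio from the scanned slide images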
[3] = plasmodial surface anion channel blockers, osmotic lysis – cell-based, P. falciparum Indochina, OD700, 1 h, primary screen (AID 1154); conditions: P. falciparum Indochina infected RBC osmotic lysis, higher = more signal, called active from +8 up or from −8 down
[4] = plasmodial surface anion channel blockers, osmotic lysis – cell-based, P. falciparum Indochina, OD700, 2 h, primary screen (AID 1155);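 further: lysis reports solute entry through the parasite surface anion channel PSAC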; conditions: P. falciparum Indochina infected erythrocytes, higher = more signal, called active from +8 up or from −8 down
[5] = changes in parasitized red cell lysis, either direction – P. falciparum Indochina, OD700, 3 h, PSAC antagonist project, primary screen (AID 1156); conditions: P. falciparum-infected erythrocytes, osmotic lysis, higher = more signal, called active from +8 up or from −8 down
[6] = plasmodial surface anion channel blockers, osmotic lysis – cell-based, P. falciparum Indochina, OD700, 18 h, primary screen (AID 1157); conditions: P. falciparum Indochina infected erythrocytes, osmotic lysis OD700, 18 h; higher = more signal, called active from +8 up or from −8 down
[7] = S6 kinase pathway phospho-S6 level changes – cell-based, A549, cytoblot, luminescence, serum-stimulated, primary screen (AID 1158); conditions: 5 h, higher = more signal;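 further: serum-stimulated A549 lung adenocarcinoma cells; signal is phosphorylated S6 detected by cytoblot immunostaining with HRP secondary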
[8] = target: NADPH oxidase 2 (Homo sapiens) (UniProt P04839); test: compounds shifting NOX2 Amplex Red fluorescence – cell-based, HEK293-NOX2, PMA-stimulated, NOX inhibitor project, primary screen (AID 1159); conditions: 45 min, higher = more signal, called active from +8 up or from −8 down; further: test concentration not given here
NADPH oxidase 2 (Homo sapiens), sequence (P04839 whole entry, looked up): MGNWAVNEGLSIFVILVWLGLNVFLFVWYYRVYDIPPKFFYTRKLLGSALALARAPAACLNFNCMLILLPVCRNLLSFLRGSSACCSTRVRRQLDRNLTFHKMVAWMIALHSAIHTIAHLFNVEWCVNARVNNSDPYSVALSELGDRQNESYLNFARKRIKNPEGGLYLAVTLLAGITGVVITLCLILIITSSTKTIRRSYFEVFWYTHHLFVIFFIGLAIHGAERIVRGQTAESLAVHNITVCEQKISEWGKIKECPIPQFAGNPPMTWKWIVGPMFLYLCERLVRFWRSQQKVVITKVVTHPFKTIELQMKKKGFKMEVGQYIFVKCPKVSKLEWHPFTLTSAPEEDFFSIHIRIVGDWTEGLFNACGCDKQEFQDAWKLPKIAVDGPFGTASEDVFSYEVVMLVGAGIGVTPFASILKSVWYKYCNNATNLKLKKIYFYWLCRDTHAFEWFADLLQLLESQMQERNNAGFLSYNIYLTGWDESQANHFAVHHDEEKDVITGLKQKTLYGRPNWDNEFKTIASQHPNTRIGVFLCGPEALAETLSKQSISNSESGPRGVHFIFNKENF

[9] = target: NADPH oxidase 4 (Homo sapiens) (UniProt Q9NPH5); test: compounds shifting NOX4 Amplex Red fluorescence – cell-based, HEK293-NOX4, tetracycline-induced, NOX inhibitor project, primary screen (AID 1160); conditions: HEK293-NOX4, Amplex Red H2O2 fluorescence, 45 min; higher = more signal, called active from +8 up or from −8 down
NADPH oxidase 4 (Homo sapiens), sequence (Q9NPH5 whole entry, looked up): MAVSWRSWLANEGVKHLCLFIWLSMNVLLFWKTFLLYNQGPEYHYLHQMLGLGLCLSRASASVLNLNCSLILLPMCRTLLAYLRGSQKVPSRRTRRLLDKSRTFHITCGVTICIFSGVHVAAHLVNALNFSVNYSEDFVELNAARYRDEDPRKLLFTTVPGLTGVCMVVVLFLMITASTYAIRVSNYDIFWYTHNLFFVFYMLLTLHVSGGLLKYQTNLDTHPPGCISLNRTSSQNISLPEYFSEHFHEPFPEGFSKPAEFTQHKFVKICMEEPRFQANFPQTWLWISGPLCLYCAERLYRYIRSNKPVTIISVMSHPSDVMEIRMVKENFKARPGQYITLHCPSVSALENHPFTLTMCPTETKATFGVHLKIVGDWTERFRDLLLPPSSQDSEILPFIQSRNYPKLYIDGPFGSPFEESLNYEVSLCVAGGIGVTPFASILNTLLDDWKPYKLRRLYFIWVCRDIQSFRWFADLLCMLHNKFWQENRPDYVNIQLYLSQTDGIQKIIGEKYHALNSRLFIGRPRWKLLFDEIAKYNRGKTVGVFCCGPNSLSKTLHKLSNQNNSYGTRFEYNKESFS

[10] = target: NADPH oxidase 5 (Homo sapiens) (UniProt Q96PH1); test: compounds shifting NOX5 Amplex Red fluorescence – cell-based, HEK293-NOX5, NOX inhibitor project, primary screen (AID 1161); conditions: HEK293-NOX5, ionomycin, 45 min, higher = more signal
NADPH oxidase 5 (Homo sapiens), sequence (Q96PH1 whole entry, looked up): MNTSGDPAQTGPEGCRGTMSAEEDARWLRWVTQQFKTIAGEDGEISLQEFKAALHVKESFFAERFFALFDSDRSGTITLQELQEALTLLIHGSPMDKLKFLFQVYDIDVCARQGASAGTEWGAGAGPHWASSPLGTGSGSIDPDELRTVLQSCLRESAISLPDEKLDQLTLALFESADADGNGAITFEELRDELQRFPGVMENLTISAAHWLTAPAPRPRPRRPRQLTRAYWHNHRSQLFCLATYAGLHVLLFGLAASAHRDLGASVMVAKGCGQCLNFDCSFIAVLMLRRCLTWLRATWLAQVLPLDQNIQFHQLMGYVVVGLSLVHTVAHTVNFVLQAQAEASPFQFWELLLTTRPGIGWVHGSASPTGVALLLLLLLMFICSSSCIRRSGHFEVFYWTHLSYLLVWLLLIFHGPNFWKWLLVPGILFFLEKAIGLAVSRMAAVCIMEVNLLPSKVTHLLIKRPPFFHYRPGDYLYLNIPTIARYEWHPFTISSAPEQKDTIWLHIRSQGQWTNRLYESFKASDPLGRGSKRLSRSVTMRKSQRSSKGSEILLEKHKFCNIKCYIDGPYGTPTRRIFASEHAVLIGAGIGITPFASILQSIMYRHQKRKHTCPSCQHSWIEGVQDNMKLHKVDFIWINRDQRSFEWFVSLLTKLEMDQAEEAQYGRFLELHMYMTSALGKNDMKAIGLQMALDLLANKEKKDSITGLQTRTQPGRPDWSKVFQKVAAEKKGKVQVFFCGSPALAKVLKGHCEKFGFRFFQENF

[11] = compound effects on lung adenocarcinoma cell viability – A549, calcein-AM fluorescence, 48 h, basal, profiling panel (AID 1162); conditions: higher = more signal; further: test concentration not given here
[12] = compound effects on differentiated 3T3-L1 adipocyte viability – cell-based, 3T3-L1 adipocytes, calcein-AM fluorescence, 48 h, basal, profiling panel (AID 1163); conditions: 3T3-L1 adipocytes viability, higher = more signal; further: test concentration not given here
[13] = compound effects on hepatocellular carcinoma cell viability – HepG2, calcein-AM fluorescence, 48 h, basal, profiling panel (AID 1164); conditions: higher = more signal; further: test concentration not given here
[14] = compound effects on multiple myeloma cell viability – MM1S, calcein-AM fluorescence, 48 h, basal, profiling panel (AID 1165); conditions: higher = more signal; further: test concentration not given here
[15] = calcein-AM signal in unstimulated myeloma cells – cell-based, calcein-AM fluorescence, 48 h, PK04 Diversity Set, profiling panel (AID 1166); conditions: RPMI8226 myeloma viability, higher = more signal;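 further: cells grown under basal conditions without added stimulus; test concentration not given here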
[16] = JC-1 mitochondrial signal, unstimulated HepG2 cells – cell-based, JC-1 fluorescence, 24 h, 100 nL compound, profiling panel (AID 1167); conditions: HepG2 mitochondrial potential, higher = more signal; further: test concentration not given here
[17] = JC-1 mitochondrial signal, unstimulated adipocytes – cell-based, JC-1 fluorescence, 3T3-L1 adipocytes, 24 h, 100 nL compound, profiling panel (AID 1168); conditions: JC-1 mitochondrial fluorescence, higher = more signal, called active from +8 up or from −8 down; further: test concentration not given here
[18] = JC-1 mitochondrial signal, unstimulated myeloma cells – cell-based, JC-1 fluorescence, RPMI8226, 24 h, 100 nL compound, profiling panel (AID 1169); conditions: JC-1 mitochondrial potential fluorescence, higher = more signal; further: test concentration not given here
[19] = JC-1 mitochondrial signal, unstimulated MM1S myeloma – cell-based, JC-1 fluorescence, 24 h, 100 nL compound, profiling panel (AID 1170); conditions: MM1S mitochondrial potential, higher = more signal; further: test concentration not given here
[20] = resazurin metabolic signal in A549 cells – cell-based, resazurin fluorescence, 24 h, PK04 Diversity Set, profiling panel (AID 1171); conditions: A549 viability, higher = more signal, called active from +8 up or from −8 down; further: test concentration not given here

SMILES	z-score [1]	composite z-score [2]	z-score [3]	z-score [4]	z-score [5]	z-score [6]	z-score [7]	z-score [8]	z-score [9]	z-score [10]	z-score [11]	z-score [12]	z-score [13]	z-score [14]	z-score [15]	z-score [16]	z-score [17]	z-score [18]	z-score [19]	z-score [20]
O=C1O[C@@H](c2ccccc2)[C@@H](c2ccccc2)N2[C@@H](c3ccc(OCCO)cc3)[C@]3(C(=O)Nc4ccc(C#CC5=CCCCC5)cc43)[C@@H](C(=O)N3CCCCCCC3)[C@H]12	0.343 (inactive)	2.14	3.46 (inactive)	1.85 (inactive)	0.501 (inactive)	1.03 (inactive)	-0.262	0.463 (inactive)	0.159 (inactive)	0.293	-0.364	0.284	1.1	-0.446	-1.31	0.226	-4.13 (inactive)	-0.831	-1.14	-0.207 (inactive)
CS(=O)(=O)CCOC(=O)C1=CC(CCCO)=CC(c2ccc(CN3CCCC3)cc2)N(Cc2cccc(OC(F)(F)F)c2)C=C1C(=O)OCCS(C)(=O)=O (stereo not given)	-0.804 (inactive)	0.879	1.55 (inactive)	0.942 (inactive)	0.128 (inactive)	0.577 (inactive)	0.219	-0.302 (inactive)	-0.764 (inactive)	-0.504	0.75	0.309	1.81	-1.46	-0.697	3.78	-0.168 (inactive)	-0.661	-0.935	0.516 (inactive)
CC(C)NC(=O)[C@@]1(Cc2ccccc2I)c2ccccc2C(=O)N(Cc2ccccc2Cl)[C@H]1c1ccc(CO)cc1	-0.522 (inactive)	0.223	10.7 (active)	1.77 (inactive)	0.614 (inactive)	1.06 (inactive)	0.026	0.284 (inactive)	0.904 (inactive)	0.774	-0.271	0.0063	0.768	-1.59	-2.03	-0.274	0.131 (inactive)	0.0101	-0.756	0.0211 (inactive)
O=C1NC(=O)C2C1C=CC(C(O)c1ccc(I)cc1)N2Nc1ccccn1 (stereo not given)	-1.29 (inactive)	0.0701	1.41 (inactive)	0.698 (inactive)	0.0388 (inactive)	0.729 (inactive)	-0.779	-1.16 (inactive)	-2.82 (inactive)	-2.2	-0.0915	-0.891	-0.145	-0.619	-0.566	-1.35	-0.47 (inactive)	0.537	-0.0562	-0.107 (inactive)
CC(=O)NCCCC[C@@H]1NC(=O)[C@H]2C[C@@H](C(=O)NCCCCCNC(=O)CS)[C@@H](c3ccc(O)cc3)N2C1=O	-0.0078 (inactive)	-0.12	1.94 (inactive)	0.811 (inactive)	-0.952 (inactive)	0.425 (inactive)	-0.591	0.772 (inactive)	-2.06 (inactive)	-0.294	0.489	0.102	0.0041	-1.41	0.102	0.231	-0.729 (inactive)	0.698	0.612	-0.187 (inactive)
COc1ccccc1CN1C(=O)c2ccccc2[C@@H](C(=O)NCc2ccccc2)[C@@H]1c1ccc(CO)cc1	-0.0367 (inactive)	0.148	1.8 (inactive)	0.566 (inactive)	0.708 (inactive)	0.205 (inactive)	0.161	-1.11 (inactive)	0.148 (inactive)	-0.707	1.2	0.448	0.292	-0.881	0.47	2.08	0.819 (inactive)	-0.288	0.544	0.832 (inactive)
COC(=O)C(CC#Cc1ccc2c(c1)[C@]1(C(=O)N2)[C@H](c2ccc(O)cc2)N2[C@H](c3ccccc3)[C@H](c3ccccc3)OC(=O)[C@H]2[C@@H]1C(=O)N1CCN(c2ncccn2)CC1)C(=O)OC	0.347 (inactive)	0.027	5.42 (inactive)	0.658 (inactive)	1.93 (inactive)	0.515 (inactive)	0.355	1.91 (inactive)	0.857 (inactive)	1.54	-0.112	-0.274	0.9	-2.43	-4.48	-0.758	0.999 (inactive)	-1.07	-2.02	-0.558 (inactive)
O=C1NC(=O)C2C1C=CC(C(O)C1CC=CCC1)N2Nc1ccccn1 (stereo not given)	-0.629 (inactive)	-0.0172	-0.158 (inactive)	-0.0567 (inactive)	0.0677 (inactive)	0.288 (inactive)	-0.259	-2.27 (inactive)	-2.52 (inactive)	-1.61	-0.905	-0.635	1.06	0.0581	-0.362	-0.265	-0.147 (inactive)	-0.074	-0.642	-1.44 (inactive)
Cc1c(NC(=O)/C(C#N)=C/c2cccc([N+](=O)[O-])c2)c(=O)n(-c2ccccc2)n1C	0.969 (inactive)	-0.173	0.468 (inactive)	-0.376 (inactive)	-0.451 (inactive)	-0.481 (inactive)	2.39	-1.36 (inactive)	-0.497 (inactive)	0.864	4.01	1.31	0.461	0.943	2.4	0.69	-1.08 (inactive)	-0.122	-0.054	-0.133 (inactive)
CC(C)[C@@H](C(=O)O)n1cc(C2(O)CCCCC2)nn1	-0.0464 (inactive)	-0.188	-0.477 (inactive)	-0.436 (inactive)	-2.15 (inactive)	-0.89 (inactive)	0.0556	-1.09 (inactive)	-0.176 (inactive)	-0.658	0.566	1.51	-0.294	0.248	0.215	0.727	0.639 (inactive)	-0.302	-0.394	0.194 (inactive)
COc1ccc([C@H]2OC[C@@H]3CCC(=O)N32)cc1	0.0137 (inactive)	0.0868	0.4 (inactive)	0.698 (inactive)	-0.297 (inactive)	0.48 (inactive)	0.0166	0.982 (inactive)	0.342 (inactive)	-0.0609	-0.245	-0.315	-0.0392	-0.804	0.502	0.0252	-0.139 (inactive)	-0.225	-0.1	0.109 (inactive)
COCCOC(=O)N1C(=O)[C@@]2(c3ccccc31)[C@H](C(=O)N1CCCCCCC1)[C@H]1C(=O)O[C@H](c3ccccc3)[C@H](c3ccccc3)N1[C@@H]2c1ccc(OCCO)cc1	-0.448 (inactive)	3.13	8.64 (active)	1.89 (inactive)	1.31 (inactive)	0.976 (inactive)	0.213	-0.0367 (inactive)	0.867 (inactive)	1.53	-0.134	-0.202	-0.265	-0.88	-1.07	-0.639	-1.75 (inactive)	-0.714	-1.15	0.526 (inactive)
COC(=O)[C@]1(Cc2ccccc2)N=C(c2ccc(OCCCO)cc2)O[C@@H]1c1ccccc1N=[N+]=[N-]	-1.19 (inactive)	-0.324	28 (active)	24.7 (active)	0.883 (inactive)	4.33 (inactive)	0.483	-0.936 (inactive)	1.14 (inactive)	0.0948	-2.41	0.574	-5.44	-3.61	-3.66	-2.75	-0.223 (inactive)	-1.13	-2.9	-2.87 (inactive)
C=CCNC(=O)[C@@H]1[C@H]2C(=O)O[C@H](c3ccccc3)[C@H](c3ccccc3)N2[C@H](c2ccc(OCCO)cc2)[C@@]12C(=O)N(C(=O)OCCOC)c1ccc(C#CCC(C(=O)OC)C(=O)OC)cc12	-0.314 (inactive)	0.404	7.08 (inactive)	1.72 (inactive)	-0.211 (inactive)	0.581 (inactive)	-0.0943	2.26 (inactive)	1.2 (inactive)	1.37	-0.906	0.445	-0.713	-1.85	-1.34	0.366	0.0731 (inactive)	-0.799	-1.16	0.185 (inactive)
[N-]=[N+]=Nc1ccccc1C[C@]1(C(=O)N2CCCCC2)COC(c2ccc(OCCCO)cc2)=N1	0.891 (inactive)	0.371	23.1 (active)	9.64 (active)	3.34 (inactive)	1.77 (inactive)	-0.391	-4.46 (inactive)	-0.826 (inactive)	-1.79	-0.611	0.761	-0.328	-3.52	-4.33	-0.676	0.00722 (inactive)	-1.3	-2.03	1.85 (inactive)
CCCC1(C(=O)OC)C=C2C(=C(c3ccccc3)C(=O)C2C)CN1 (stereo not given)	-1.23 (inactive)	0.51	2.2 (inactive)	0.194 (inactive)	0.923 (inactive)	0.324 (inactive)	-0.267	-0.2 (inactive)	-2.64 (inactive)	-2.63	-1	-0.446	-0.5	0.136	-1.14	0.0027	-1.23 (inactive)	-0.198	-0.949	-0.42 (inactive)
O=C1O[C@@H](c2ccccc2)[C@@H](c2ccccc2)N2[C@@H](c3ccccc3OCCO)[C@]3(C(=O)Nc4ccc(C#CC5(O)CCCCCC5)cc43)[C@@H](C(=O)N3CCN(c4ncccn4)CC3)[C@H]12	0.691 (inactive)	-0.0141	1.89 (inactive)	1.66 (inactive)	2.21 (inactive)	1.18 (inactive)	-0.451	0.814 (inactive)	0.343 (inactive)	1.93	-0.643	1.46	0.11	-1.22	-2.29	-0.457	0.821 (inactive)	-1.04	-0.796	-0.697 (inactive)
O=C1O[C@H](c2ccccc2)[C@H](c2ccccc2)N2[C@H]1[C@@H](C(=O)N1CCN(c3ncccn3)CC1)[C@]1(C(=O)Nc3ccc(C#CC4=CCCCC4)cc31)[C@H]2c1ccccc1OCCO	-0.544 (inactive)	1.52	1.45 (inactive)	0.746 (inactive)	0.774 (inactive)	1.03 (inactive)	-0.187	1.46 (inactive)	0.867 (inactive)	1.01	-1.02	1.09	-0.769	-2.23	-1.72	-0.915	2.88 (inactive)	-1.18	-1.01	-1.34 (inactive)
